# Experimental data taken from PubChem BioAssay (EPA / NIEHS).
# Results filed as inconclusive are left out. Calls of active or inactive are those of the source. How the source made its calls: active means hit-call score of the fitted dose curve at least 0.9, where 1 is the maximum; inconclusive means response in the unintended direction; inactive means score below 0.9.
# What was measured:
# [1] = TOX21_p53_BLA_p2_viability: Viability Assessment in the Tox21 HCT-116 p53 Agonism Beta-lactamase Assay, Phase 2 (AID 2283591);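 further: compound exposure lasted 16 h at 37 °C; actives lower the ATP signal meaning cytotoxicity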
# In short: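 Cytotoxicity readout: CellTiter-Glo ATP luminescence, 30 min at room temperature, after the beta-lactamase read. Cells were HCT116 exposed 16 h at 37C to compounds pin-transferred at 217-fold dilution from DMSO stocks.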
# [2] = target: Cellular tumor antigen p53 (Homo sapiens) (UniProt P04637); experiment: TOX21_p53_BLA_p2_ratio: Tox21 HCT-116 p53 Agonism Beta-lactamase Assay, Ratio, Phase 2 (AID 2283592)
# In short: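 DMSO-normalized, positive-direction endpoint derived from the 460 nm/530 nm FRET ratio in HCT116 p53 beta-lactamase reporter cells exposed 16 h at 37C and loaded with CCF4-AM for 2 h.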
# [3] = TOX21_p53_BLA_p3_viability: Viability Assessment in the Tox21 HCT-116 p53 Agonism Beta-lactamase Assay, Phase 3 (AID 2283593);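 further: cells exposed to compound for 16 h before reading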
# In short: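 Cellular ATP was quantified by CellTiter-Glo luminescence, read after 30 min at room temperature. Beforehand, HCT116 cells (4000/well) received compound 5 h post-seeding, 217-fold diluted from DMSO, then incubated 16 h at 37C.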
# [4] = target: Cellular tumor antigen p53 (Homo sapiens) (UniProt P04637); experiment: TOX21_p53_BLA_p3_ratio: Tox21 HCT-116 p53 Agonism Beta-lactamase Assay, Ratio, Phase 3 (AID 2283596)
# In short: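 Cells were seeded at 4000/well, rested 5 h at 37C, then dosed with DMSO compound solutions (217-fold dilution) for 16 h. CCF4-AM substrate was loaded for 2 h at room temperature, and the 460/530 nm emission ratio was fitted for gain of signal versus DMSO.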
# [5] = target: Cellular tumor antigen p53 (Homo sapiens) (UniProt P04637); experiment: TOX21_p53_BLA_p5_ratio: Tox21 HCT-116 p53 Agonism Beta-lactamase Assay, Ratio, Phase 5 (AID 2283599)
# In short: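 Beta-lactamase reporter ratio (blue 460 nm over green 530 nm, 405 nm excitation) after 2 h CCF4-AM loading, in HCT-116 cells exposed 16 h at 37 C to compounds pinned at 217-fold dilution. Increases relative to DMSO baseline scored.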
# [6] = TOX21_p53_BLA_p5_viability: Viability Assessment in the Tox21 HCT-116 p53 Agonism Beta-lactamase Assay, Phase 5 (AID 2283600)
# In short: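 Here cell health was gauged by ATP levels in wells holding 4000 cells, each treated 16 h with DMSO-delivered compounds at 217-fold dilution; reduced luminescence marked toxicity.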
# [7] = target: Cellular tumor antigen p53 (Homo sapiens) (UniProt P04637); experiment: TOX21_p53_BLA_p4_ratio: Tox21 HCT-116 p53 Agonism Beta-lactamase Assay, Ratio, Phase 4 (AID 2283601)
# In short: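 Signal is the blue/green (460nm/530nm) ratio of cleaved versus uncleaved CCF4-AM substrate, read after 2 h substrate loading. Cells were HCT116 carrying the p53-responsive beta-lactamase reporter, dosed 16 h at 37C, 5% CO2; CellTiter-Glo measured in parallel.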
# Chain of Cellular tumor antigen p53 (Homo sapiens) (P04637 whole entry, looked up): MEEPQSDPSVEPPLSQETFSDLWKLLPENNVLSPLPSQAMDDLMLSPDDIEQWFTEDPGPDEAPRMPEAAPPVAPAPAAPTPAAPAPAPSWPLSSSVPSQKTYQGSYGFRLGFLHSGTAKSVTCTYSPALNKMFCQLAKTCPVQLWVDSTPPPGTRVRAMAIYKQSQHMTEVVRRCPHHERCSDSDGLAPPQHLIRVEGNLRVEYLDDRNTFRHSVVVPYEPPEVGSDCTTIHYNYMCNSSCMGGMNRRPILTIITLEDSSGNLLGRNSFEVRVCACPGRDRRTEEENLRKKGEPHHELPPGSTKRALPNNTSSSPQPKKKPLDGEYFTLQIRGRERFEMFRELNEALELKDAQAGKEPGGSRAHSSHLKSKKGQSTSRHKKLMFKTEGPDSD
smiles,measurement,setting,value
NC[C@@H]1CC[C@@H](N)[C@@H](O[C@H]2[C@H](O)[C@@H](O[C@H]3O[C@H](CO)[C@@H](O)[C@H](N)[C@H]3O)[C@H](N)C[C@@H]2N)O1,outcome,[1],inactive
same,outcome,[2],inactive
same,outcome,[3],inactive
same,outcome,[4],inactive
same,outcome,[5],inactive
same,outcome,[6],inactive
same,outcome,[7],inactive
CCOc1nc2cccc(C(=O)O)c2n1Cc1ccc(-c2ccccc2-c2nn[nH]n2)cc1,AC50,[1],21.9 µM (active)
same,AC50,[2],28.7 µM (active)
same,AC50,[3],35.8 µM (active)
same,AC50,[4],43.3 µM (active)
same,AC50,[5],44.3 µM (active)
same,AC50,[6],38.2 µM (active)
same,outcome,[7],inactive
CCCOC(=O)c1ccccc1,outcome,[1],inactive
same,outcome,[2],inactive
same,outcome,[3],inactive
same,outcome,[4],inactive
same,outcome,[5],inactive
same,outcome,[6],inactive
same,outcome,[7],inactive
CCc1nnc(NS(=O)(=O)c2ccc(N)cc2)s1,outcome,[1],inactive
same,outcome,[2],inactive
same,outcome,[3],inactive
same,outcome,[4],inactive
same,outcome,[5],inactive
same,outcome,[6],inactive
CC(C)(C)OC(=O)c1ccccc1C(=O)O,outcome,[1],inactive
same,outcome,[2],inactive
same,outcome,[3],inactive
same,outcome,[4],inactive
same,outcome,[5],inactive
same,outcome,[6],inactive
same,outcome,[7],inactive
CCc1ccc(S(=O)(=O)O)cc1,outcome,[1],inactive
same,outcome,[2],inactive
same,outcome,[3],inactive
same,outcome,[4],inactive
same,outcome,[5],inactive
same,outcome,[6],inactive
same,outcome,[7],inactive
CC(C)C[C@H](NC(=O)[C@@H](COC(C)(C)C)NC(=O)[C@H](Cc1ccc(O)cc1)NC(=O)[C@H](CO)NC(=O)[C@H](Cc1c[nH]c2ccccc12)NC(=O)[C@H](Cc1cnc[nH]1)NC(=O)[C@@H]1CCC(=O)N1)C(=O)N[C@@H](CCCN=C(N)N)C(=O)N1CCC[C@H]1C(=O)NNC(N)=O,outcome,[1],inactive
same,outcome,[2],inactive
same,outcome,[3],inactive
same,outcome,[4],inactive
same,outcome,[5],inactive
same,outcome,[6],inactive
same,outcome,[7],inactive
C=C1[C@@H]2CC[C@@H](C2)C1(C)C,outcome,[1],inactive
same,outcome,[2],inactive
same,outcome,[3],inactive
same,outcome,[4],inactive
same,outcome,[5],inactive
same,outcome,[6],inactive
same,outcome,[7],inactive
CC(=C\c1ccccc1)/C=C1/SC(=S)N(CC(=O)O)C1=O,outcome,[1],inactive
same,outcome,[2],inactive
same,outcome,[3],inactive
same,outcome,[4],inactive
same,outcome,[5],inactive
same,outcome,[6],inactive
same,outcome,[7],inactive
CCCn1cnc2c1c(=O)n(CCCCC(C)=O)c(=O)n2C,outcome,[1],inactive
same,outcome,[2],inactive
same,outcome,[3],inactive
same,outcome,[4],inactive
same,outcome,[5],inactive
same,outcome,[6],inactive
CCN(CC)CCOC(=O)c1cccnc1,outcome,[1],inactive
same,outcome,[2],inactive
same,outcome,[3],inactive
same,outcome,[4],inactive
same,outcome,[5],inactive
same,outcome,[6],inactive
C[C@@H](O)[C@H]1C(=O)N2C(C(=O)[O-])=C(SC3Cn4cnc[n+]4C3)[C@H](C)[C@H]12 (stereo partly drawn),outcome,[1],inactive
same,outcome,[2],inactive
same,outcome,[3],inactive
same,outcome,[4],inactive
same,outcome,[5],inactive
same,outcome,[6],inactive
C1CCC(C(CC2CCCCN2)C2CCCCC2)CC1 (stereo not drawn),AC50,[1],18.2 µM (active)
same,AC50,[2],26.5 µM (active)
same,AC50,[3],33.3 µM (active)
same,AC50,[4],43.1 µM (active)
same,AC50,[5],43.7 µM (active)
same,AC50,[6],34 µM (active)
same,AC50,[7],20.5 µM (active)
COc1cc(NS(=O)(=O)c2ccc(N)cc2)nc(OC)n1,outcome,[1],inactive
same,outcome,[2],inactive
same,outcome,[3],inactive
same,outcome,[4],inactive
same,outcome,[5],inactive
same,outcome,[6],inactive
same,outcome,[7],inactive
CCCCCCCCCCCCCCCCCC(=O)[O][Al],outcome,[1],inactive
same,outcome,[2],inactive
same,outcome,[3],inactive
same,outcome,[4],inactive
same,outcome,[5],inactive
same,outcome,[6],inactive
same,outcome,[7],inactive
COc1cc(C(=O)NCc2ccc(OCCN(C)C)cc2)cc(OC)c1OC,outcome,[1],inactive
same,outcome,[2],inactive
same,outcome,[3],inactive
same,outcome,[4],inactive
same,outcome,[5],inactive
same,outcome,[6],inactive
same,outcome,[7],inactive
